# PP5 inh – PP5 (human) phosphatase inhibition; inhibition, % at 6.7 µM; AID 1987; P53041; purified PP5c, OMFP substrate fluorescence; 0.18% of 320,000 active;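 active = inhibition above the campaign's mean inhibition across all tested compounds plus 3 SD, cut at about 9.5% in these data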
# Target sequence (P53041 whole entry, looked up): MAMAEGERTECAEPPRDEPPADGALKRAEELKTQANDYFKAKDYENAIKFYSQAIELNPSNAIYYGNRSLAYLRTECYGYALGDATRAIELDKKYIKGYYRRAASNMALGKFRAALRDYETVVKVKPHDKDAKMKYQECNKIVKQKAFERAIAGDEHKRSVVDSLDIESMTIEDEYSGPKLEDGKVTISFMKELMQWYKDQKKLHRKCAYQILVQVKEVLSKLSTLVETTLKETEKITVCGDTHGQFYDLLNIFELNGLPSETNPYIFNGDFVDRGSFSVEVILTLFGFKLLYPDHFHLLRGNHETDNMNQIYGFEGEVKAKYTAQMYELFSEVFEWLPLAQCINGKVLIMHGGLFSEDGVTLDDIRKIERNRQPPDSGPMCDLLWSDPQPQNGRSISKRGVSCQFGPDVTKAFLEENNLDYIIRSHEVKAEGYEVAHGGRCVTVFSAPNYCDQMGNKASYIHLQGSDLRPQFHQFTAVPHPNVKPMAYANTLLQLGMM
# ANO1 activ – activates or potentiates the mouse TMEM16A chloride channel. Q8BHY3. HEK293 TMEM16A/YFP-H148Q/I152L, iodide quench fluorescence; hits give low values. B-score at 10 µM. 0.3% of 340,000 active. AID 623877;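 active = fluorescence-ratio B-score plate-corrected deviation score at least 3 library SD below zero, with starting fluorescence score within 5 deviations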;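 also: channel opened by trigger with iodide after compound preincubation; score built on the fluorescence ratio of max minus min over baseline; more negative score means more quench and so TMEM16A activation or potentiation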
# PP1 counter – counter-screen for PP5 inhibitors: inhibitors of human PP1-alpha. purified PP1alpha, OMFP fluorescence. inhibition, % at 6.7 µM. 0.9% of 320,000 active;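 active = inhibition above the mean inhibition of all tested compounds plus 3 SD, computed separately for each screening campaign, cut at about 15% in these data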
# PREPL inh – inhibits the human prolyl oligopeptidase-like enzyme; AID 2751; inhibition, % at 5.96 µM; Q4J6C6; 0.68% of 320,000 active; recombinant PREPL, fluorescence polarization activity-based probe; in the data active = inhibition above about 43%
# DNA FID counter – counter-screen for HCV NS3 helicase inhibitors: DNA intercalator displacement | 0.17% of 290,000 active | AID 1845 | DNA fluorescent intercalator displacement, fluorescence | inhibition, % at 7.9 µM; in the data active = inhibition above about 37%;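 also: higher means more ethidium bromide displaced from hairpin DNA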
# TMEM16A inh – blocks the mouse calcium-activated chloride channel TMEM16A; Q8BHY3; HEK293 TMEM16A/YFP iodide influx fluorescence, ionomycin; normalized B-score (activity score, 25-100; higher = stronger inhibition) at 10 µM; 1.2% of 310,000 active;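 active = ratio plate-corrected score three or more library SD toward inhibition, starting fluorescence score within five deviations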;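 also: score derived from kinetic fluorescence span divided by baseline fluorescence per well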
# TMEM16A reconf – re-confirmation of mouse TMEM16A chloride channel inhibitors; HEK293 TMEM16A/YFP-H148Q, iodide quench fluorescence; ionomycin added to raise cell calcium; 39% of 2,300 active; inhibition, % at 10 µM; shares compounds with TMEM16A inh;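 active = mean duplicate percent inhibition, scaled so buffer wells are 0 and the reference blocker 100, over three buffer SD above buffer mean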
# HEK293 Ca mobil – alters calcium mobilization in TMEM16A HEK293 cells, counter-screen; TMEM16A/YFP HEK293, Fluo4 calcium mobilization; 2% of 2,300 active; calcium response (% of ionomycin), % at 10 µM; shares compounds with TMEM16A inh;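 active = duplicate-averaged calcium signal over 20% of the ionomycin maximum, relative to buffer baseline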;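 also: each well's signal is peak minus trough fluorescence divided by its pre-addition baseline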
# Parental YFP cnt – parental YFP-HEK293 iodide quench counter-screen activity; shares compounds with TMEM16A inh; ionomycin; YFP ratio F(max-min)/F0 at 10 µM; 2,300 tested, under 10 active;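 active = yellow fluorescent protein signal ratio exceeding the buffer control mean by over 5 SD of those controls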;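 also: ratio is mean of duplicate wells from kinetic YFP trace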
# ClC-1 inh – selectivity of TMEM16A inhibitors: inhibition of rat ClC-1 chloride channel; shares compounds with TMEM16A inh; CHO ClC-1-YFP, iodide influx fluorescence quench; iodide control reads 0, buffer control 100; AID 652236; ratio percent, % at 10 µM; 2,300 tested, under 10 active;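 active = duplicate-mean ratio percent above the mean of iodide-only control wells, which defines zero, plus 5 of their SD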;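 also: higher percent means stronger block of ClC-1 iodide influx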
# Numbers stand for hits; – = inactive; · = not tested or not shown; ! = a repeat was not active. Compounds with a hit are over-represented: about 2.7% of the library has one in this group of screens.
SMILES,PP5 inh,ANO1 activ,PP1 counter,PREPL inh,DNA FID counter,TMEM16A inh,TMEM16A reconf,HEK293 Ca mobil,Parental YFP cnt,ClC-1 inh
CCc1cc(C(=O)COc2ccc(F)cc2)c(O)cc1O,–,–,–,–,–,100,20%,–,–,–
CCc1cc(=O)oc2cc(C)cc(OC(C)C(=O)NCCCn3ccnc3)c12 (stereo not drawn),–,–,–,–,–,–,·,·,·,·
COc1ccc(CCNC(=O)c2nnn(CC(=O)Nc3ccc(C)cc3C)c2N)cc1OC,–,–,–,–,–,–,·,·,·,·
Cc1ccc(S(=O)(=O)N(C)C)cc1NC(=O)C(C)N(C)CCOc1ccc(Cl)cc1 (stereo not drawn),–,–,–,–,–,25,–,–,–,–
CC(Oc1ccc(Br)cc1)c1nc2c3ccccc3nc(=S)n2[nH]1 (stereo not drawn),–,–,–,–,–,25,33.0%,–,–,–
Cc1ccc(-c2csc(N)n2)cc1,·,–,·,·,·,·,·,·,·,·
CNC(=S)N1CCN(c2ccc(Cl)c(Cl)c2)CC1,–,–,–,–,–,–,·,·,·,·
CCC1=NN2C(=N)/C(=C\c3ccc(SCc4ccco4)o3)C(=O)N=C2S1,–,–,–,–,–,–,·,·,·,·
N#CCSc1nnc(COc2ccccc2)n1-c1ccccc1,–,–,–,–,–,25,–,–,–,–
N#Cc1c(-c2ccc(Cl)cc2)c(-c2ccc(Cl)cc2)nn(CCOC(=O)CCC(=O)O)c1=O,·,–,·,·,·,·,·,·,·,·
O=S(=O)(NC1CCCCC1Nc1ccc(Cl)cc1)c1ccccc1 (stereo not drawn),–,–,–,–,–,25,–,–,–,–
CCOC(=O)C1CCN(S(=O)(=O)c2cccc(-c3cn4cccc(C)c4n3)c2)CC1,–,–,–,–,–,–,·,·,·,·
O=C(CN1C(=O)C2CC=CCC2C1=O)NCc1ccc2c(c1)OCO2 (stereo not drawn),–,–,–,–,–,25,–,–,–,–
CCOc1ccc(NC(=O)CSc2nnc(C)n2CC)cc1,–,–,–,–,–,–,·,·,·,·
O=C(Cn1nnc2c(cnn2-c2ccc(F)cc2)c1=O)OC1CCCCC1,–,–,–,–,–,100,–,–,–,–
C[C@H](O)C(=O)C1=Nc2c(nc(N)[nH]c2=O)NC1,–,–,–,–,·,–,37.0%,89.0%,–,–
CCOC(=O)C(CCC(=O)O)(CCC(C)C)c1csc(N)n1 (stereo not drawn),–,–,–,–,–,100,–,–,–,–
CC(=O)c1cccc(NC(=O)c2ccc(CN3CCc4ccccc4C3)cc2)c1,–,–,–,–,–,–,20.0%,–,–,–
CCc1nn(C(C)C(=O)NCCN2CCN(c3cccc(C)c3C)CC2)c(=O)c2cc3occc3n12 (stereo not drawn),–,–,–,–,–,–,–,–,–,–
Oc1ccccc1-c1cc(C(F)(F)F)[nH]n1,·,·,·,·,–,·,·,·,·,·
COc1cccc(COC(=O)C2CCN(S(=O)(=O)c3ccc(C)cc3C)CC2)c1OC,–,–,–,–,·,100,34.0%,–,–,–
CCC(C)c1ccc(NC(=O)c2ccco2)cc1 (stereo not drawn),·,–,·,·,–,–,·,·,·,·
CCN1CCN(C(c2cc3cccc(C)c3[nH]c2=O)c2nnnn2Cc2ccccc2)CC1 (stereo not drawn),–,–,–,–,–,25,–,–,–,–
CC(NC(=O)Cn1cnnn1)C12CC3CC(CC(C3)C1)C2 (stereo not drawn),–,–,–,–,–,100,–,–,–,–
CCSc1nnc(NC(=O)NC(CC)(C(F)(F)F)C(F)(F)F)s1,–,–,–,–,–,100,16.0%,–,–,–
SMILES,PP5 inh,ANO1 activ,PP1 counter,PREPL inh,DNA FID counter,TMEM16A inh,TMEM16A reconf,HEK293 Ca mobil,Parental YFP cnt,ClC-1 inh
CCc1ccccc1NC(=O)CCS(=O)(=O)c1ccc(Br)cc1,–,–,–,–,–,–,–,–,–,–
CC1(C)C[C@@H]2C[C@@](C)(CN2C(=O)c2cc(COc3cccc(C(F)(F)F)c3)on2)C1,–,–,–,–,–,25,–,–,–,–
COc1cccc(-c2cc(C(F)(F)F)n3nc(C(=O)N4CCCCC4c4cccnc4)cc3n2)c1 (stereo not drawn),–,–,–,–,–,25,–,–,–,–
CCN(c1ccccc1)S(=O)(=O)c1cc(C(=O)Nc2ccccc2Cl)ccc1F,–,–,–,–,–,–,·,·,·,·
Nc1ncnc2c1ncn2[C@@H]1O[C@H](CNCc2ccc(-n3cccn3)cc2)[C@@H](O)[C@H]1O,·,·,·,–,·,·,·,·,·,·
CCc1nn(C(C)C(=O)NCCN2CCCCCC2)c(=O)c2cc3occc3n12 (stereo not drawn),–,–,–,–,–,–,·,·,·,·
COc1ccc(NC(=S)NC(=O)c2cncc(Br)c2)cc1,–,–,–,–,·,–,·,·,·,·
CCOC(=O)c1ccc(NC(=S)N2CCSC2c2ccc(Br)cc2)cc1 (stereo not drawn),–,-6.5,–,–,–,25,82%,–,–,–
COc1ccc(Cc2nc(-c3ccc(-n4cccc4)cc3)no2)cc1OC,–,–,–,–,–,100,–,–,–,–
CCC(C)C(NC(=O)C1CCC(C)CC1)C(=O)Nc1cc(OC)ccc1OC (stereo not drawn),–,–,–,–,–,25,–,–,–,–
N#CCCN1CCCc2cc(N=Nc3ccc(C(F)(F)F)cc3)ccc21,–,–,–,–,–,–,·,·,·,·
O=C(c1ccc(N2CCCC2=O)cc1)N1CCN(c2cccc(C(F)(F)F)c2)CC1,·,–,·,·,·,·,·,·,·,·
CCc1ccc(NC(=O)CCN2C(=O)c3cccnc3C2=O)cc1,–,–,–,–,–,–,·,·,·,·
Cc1ccc(S(=O)(=O)Nc2cccc3c2O[C@H](CN(C)C(=O)Nc2cccc4ccccc24)[C@H](C)CN([C@H](C)CO)C3=O)cc1,·,–,·,–,·,·,·,·,·,·
O=C(Nc1ccc(Cl)cn1)C1CCCN(c2ncnc3c2nc2n3CCCCC2)C1 (stereo not drawn),–,–,–,–,–,–,·,·,·,·
CC1(C)Cc2c(cnn2-c2ccccc2)C(NC(=O)CCN2CCCCO2)C1 (stereo not drawn),–,–,–,–,–,–,·,·,·,·
CCOC(=O)c1ccc(NC(=O)c2ccc(CN3CCc4ccccc4C3)cc2)cc1,–,–,–,–,–,100,16.0%,–,–,–
CC(Oc1ccccc1)C(=O)Nc1nnc(S(=O)(=O)N2CCCCC2)s1 (stereo not drawn),–,–,–,–,–,–,·,·,·,·
C[C@H](NC(=O)OC(C)(C)C)c1nnc(SCC(=O)c2ccc(Cl)cc2)o1,–,–,–,–,–,100,–,–,–,–
COC(=O)c1cc(S(=O)(=O)N2CCOCC2)c(Cl)cc1N1CCOCC1,–,–,–,–,–,–,·,·,·,·
CN1CCc2c(n(CC(O)CNCc3ccccc3)c3ccccc23)C1=O (stereo not drawn),–,–,–,–,–,–,·,·,·,·
COc1c(/C=C2\SC(=Nc3ccccc3Cl)NC2=O)cccc1[N+](=O)[O-],–,–,–,–,–,–,·,·,·,·

# From PubChem
